Targets with a hit are over-represented here; the source holds about 8,800 in all. About 0.5% of all pairs of compound and target were hits.
What was measured:
Assay in all cases: log2 fold change, soluble protein after heating vs DMSO (PISA); higher = thermal stabilisation; K562 lysate, 10 uM; active = over 0.2 and 3.5 SD of the protein, either way, in both replicates (recomputed)
lapatinib = compound: CS(=O)(=O)CCNCc1ccc(-c2ccc3ncnc(Nc4ccc(OCc5cccc(F)c5)c(Cl)c4)c3c2)o1 [lapatinib]
How it was run: (§1)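 A 30 min treatment with 10 μM compound was applied to crude K562 extract at 1 mg/mL protein in PBS pH 7.4 with 1 mM MgCl2. Heating for 3 min spanned 48°C-58°C, after which aliquots were pooled, adjusted to 0.5% NP-40 at 4°C and spun at 21,000xg for 90 min. TMTpro 16plex LC-MS/MS of the supernatant, with channel sums equalised, gave values recorded as log-two fold change in thermal stability against solvent controls, from duplicates.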

pictilisib = compound: CS(=O)(=O)N1CCN(Cc2cc3nc(-c4cccc5[nH]ncc45)nc(N4CCOCC4)c3s2)CC1 [pictilisib]
How it was run: as §1

crizotinib = compound: C[C@@H](Oc1cc(-c2cnn(C3CCNCC3)c2)cnc1N)c1c(Cl)ccc(F)c1Cl [crizotinib]
How it was run: as §1

[1] = compound: C[C@H](C1=CC=C(C=C1)C(=O)NC2=C3C=CNC3=NC=C2)N
How it was run: as §1

duvelisib = compound: C[C@H](Nc1ncnc2nc[nH]c12)c1cc2cccc(Cl)c2c(=O)n1-c1ccccc1 [duvelisib]
How it was run: as §1

gandotinib = compound: Cc1cc(Nc2cc(CN3CCOCC3)c3nc(C)c(Cc4ccc(Cl)cc4F)n3n2)n[nH]1 [gandotinib]
How it was run: as §1

tozasertib = compound: Cc1cc(Nc2cc(N3CCN(C)CC3)nc(Sc3ccc(NC(=O)C4CC4)cc3)n2)n[nH]1 [tozasertib]
How it was run: as §1

doramapimod = compound: Cc1ccc(-n2nc(C(C)(C)C)cc2NC(=O)Nc2ccc(OCCN3CCOCC3)c3ccccc23)cc1 [doramapimod]
How it was run: as §1

bafetinib = compound: Cc1ccc(NC(=O)c2ccc(CN3CC[C@H](N(C)C)C3)c(C(F)(F)F)c2)cc1Nc1nccc(-c2cncnc2)n1 [bafetinib]
How it was run: as §1

[2] = compound: Cc1cccc(CC(=O)N2CCc3c2ccc(-c2cn(C)c4ncnc(N)c24)c3F)n1
How it was run: as §1

nilotinib = compound: Cc1cn(-c2cc(NC(=O)c3ccc(C)c(Nc4nccc(-c5cccnc5)n4)c3)cc(C(F)(F)F)c2)cn1 [nilotinib]
How it was run: as §1

[3] = compound: Cc1nc(Nc2n[nH]c3c2CN(C(=O)N[C@H](CN(C)C)c2ccccc2)C3(C)C)c2sccc2n1
How it was run: as §1

dasatinib = compound: Cc1nc(Nc2ncc(C(=O)Nc3c(C)cccc3Cl)s2)cc(N2CCN(CCO)CC2)n1 [dasatinib]
How it was run: as §1

[4] = compound: Cc1ncc(-c2ccnc(Nc3ccc(S(C)(=O)=O)cc3)n2)n1C(C)C
How it was run: as §1

[5] = compound: Cn1cc(-c2ccc3c(c2)CCN3C(=O)Cc2cccc(C(F)(F)F)c2)c2c(N)ncnc21
How it was run: as §1

quisinostat = compound: Cn1cc(CNCC2CCN(c3ncc(C(=O)NO)cn3)CC2)c2ccccc21 [quisinostat]
How it was run: as §1

tipifarnib = compound: Cn1cncc1[C@@](N)(c1ccc(Cl)cc1)c1ccc2c(c1)c(-c1cccc(Cl)c1)cc(=O)n2C [tipifarnib]
How it was run: as §1

[6] = compound: NC(=O)Nc1cc(-c2cccc(F)c2)sc1C(=O)N[C@H]1CCCNC1
How it was run: as §1

[7] = compound: NC(=O)c1cnc(N[C@@H]2CCCC[C@@H]2N)nc1Nc1cccc(-n2nccn2)c1
How it was run: as §1

[8] = compound: NC1(c2ccc(-c3nc4ccn5c(=O)[nH]nc5c4cc3-c3ccccc3)cc2)CCC1
How it was run: as §1

Measured: log2 fold change

ARL15 (UniProt Q9NXU5)
UniProt Q9NXU5, sequence (Q9NXU5 whole entry, looked up): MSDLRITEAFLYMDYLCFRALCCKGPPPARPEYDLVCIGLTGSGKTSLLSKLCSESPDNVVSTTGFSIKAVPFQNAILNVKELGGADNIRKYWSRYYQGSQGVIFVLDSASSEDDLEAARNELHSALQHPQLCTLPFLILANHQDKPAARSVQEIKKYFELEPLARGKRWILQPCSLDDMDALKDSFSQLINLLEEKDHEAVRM
inactive: lapatinib -0.001 | pictilisib 0.097 | crizotinib 0 | duvelisib -0.004 | gandotinib -0.098 | tozasertib 0.023 | doramapimod 0.06 | bafetinib 0.225 | [2] -0.118 | nilotinib -0.008 | [3] 0.021 | dasatinib -0.063 | [4] -0.046 | [5] 0.036 | quisinostat 0.024 | tipifarnib 0.031 | [6] -0.034 | [7] 0.021 | [8] 0.022
active: [1] 0.682

ACBD6 (UniProt Q9BR61)
UniProt Q9BR61, sequence (Q9BR61 whole entry, looked up): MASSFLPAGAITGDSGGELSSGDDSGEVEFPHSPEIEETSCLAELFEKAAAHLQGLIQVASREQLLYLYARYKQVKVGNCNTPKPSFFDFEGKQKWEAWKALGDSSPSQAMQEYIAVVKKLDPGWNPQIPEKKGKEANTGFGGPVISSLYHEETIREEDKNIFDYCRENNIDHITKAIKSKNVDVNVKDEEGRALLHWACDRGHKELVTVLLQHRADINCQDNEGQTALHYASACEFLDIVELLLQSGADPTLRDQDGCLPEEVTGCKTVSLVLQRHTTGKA
inactive: lapatinib -0.002 | pictilisib 0.01 | crizotinib -0.04 | [1] -0.036 | duvelisib 0.063 | gandotinib -0.01 | tozasertib -0.051 | doramapimod -0.024 | bafetinib -0.047 | [2] 0.006 | nilotinib -0.032 | [3] 0.007 | dasatinib 0.04 | [4] 0.012 | [5] 0.013 | quisinostat -0.017 | tipifarnib 0.013 | [6] -0.014 | [7] 0.06 | [8] -0.04

ANKRD30A (UniProt Q9BXX3)
inactive: lapatinib -0.228 | pictilisib 0.028 | crizotinib 0.128 | [1] -0.155 | duvelisib -0.038 | tozasertib 0.281 | doramapimod -0.068 | bafetinib 0.069 | [2] 0.918 | nilotinib -0.008 | [3] -0.012 | dasatinib 0.006 | [4] -0.039 | [5] -0.017 | quisinostat 0.179 | tipifarnib 0.15 | [6] 0.047 | [7] 0.807
active: gandotinib 1.59

ADAR isoform 4 (UniProt P55265)
UniProt P55265, sequence (P55265 whole entry, looked up): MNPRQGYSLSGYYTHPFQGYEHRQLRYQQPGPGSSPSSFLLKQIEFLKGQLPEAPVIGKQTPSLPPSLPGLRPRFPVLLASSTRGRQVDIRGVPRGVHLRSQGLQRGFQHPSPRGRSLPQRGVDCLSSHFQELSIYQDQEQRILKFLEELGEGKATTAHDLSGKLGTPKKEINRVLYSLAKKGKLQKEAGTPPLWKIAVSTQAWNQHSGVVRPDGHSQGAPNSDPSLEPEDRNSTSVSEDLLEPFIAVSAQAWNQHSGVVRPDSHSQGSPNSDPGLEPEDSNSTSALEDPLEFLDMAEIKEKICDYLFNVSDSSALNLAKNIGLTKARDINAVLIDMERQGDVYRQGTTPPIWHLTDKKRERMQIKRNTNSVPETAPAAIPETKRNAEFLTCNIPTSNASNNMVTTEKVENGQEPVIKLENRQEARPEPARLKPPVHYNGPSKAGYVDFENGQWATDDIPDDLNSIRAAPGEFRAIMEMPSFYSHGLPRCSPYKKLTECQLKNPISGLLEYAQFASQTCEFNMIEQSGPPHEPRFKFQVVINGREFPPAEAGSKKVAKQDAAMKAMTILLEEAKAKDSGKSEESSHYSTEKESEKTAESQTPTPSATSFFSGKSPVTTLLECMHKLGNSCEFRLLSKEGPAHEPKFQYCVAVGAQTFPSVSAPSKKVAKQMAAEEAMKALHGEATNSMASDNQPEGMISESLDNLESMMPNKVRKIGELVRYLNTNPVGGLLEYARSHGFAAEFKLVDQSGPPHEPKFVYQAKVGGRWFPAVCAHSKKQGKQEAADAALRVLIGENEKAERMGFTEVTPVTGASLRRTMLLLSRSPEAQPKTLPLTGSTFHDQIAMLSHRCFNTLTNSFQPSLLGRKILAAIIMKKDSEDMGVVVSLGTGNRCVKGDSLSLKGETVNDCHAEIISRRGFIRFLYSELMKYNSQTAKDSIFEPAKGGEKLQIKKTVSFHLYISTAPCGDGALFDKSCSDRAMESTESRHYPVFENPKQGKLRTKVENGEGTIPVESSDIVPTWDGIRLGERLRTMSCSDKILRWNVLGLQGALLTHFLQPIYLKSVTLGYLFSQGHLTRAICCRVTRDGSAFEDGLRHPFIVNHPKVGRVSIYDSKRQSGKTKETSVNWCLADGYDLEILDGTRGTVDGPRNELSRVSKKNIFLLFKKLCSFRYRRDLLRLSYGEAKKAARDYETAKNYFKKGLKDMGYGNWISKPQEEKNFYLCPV
inactive: lapatinib 0.023 | pictilisib -0.135 | crizotinib 0 | [1] 0.01 | duvelisib 0.016 | gandotinib -0.038 | tozasertib 0.016 | doramapimod 0.069 | bafetinib -0.16 | [2] 0.028 | nilotinib 0.006 | [3] 0.012 | dasatinib -0.026 | [4] -0.027 | [5] 0.009 | quisinostat -0.114 | tipifarnib -0.009 | [6] 0.015 | [7] -0.009 | [8] 0.029

ANXA2 isoform 2 (UniProt P07355)
UniProt P07355, sequence (P07355 whole entry, looked up): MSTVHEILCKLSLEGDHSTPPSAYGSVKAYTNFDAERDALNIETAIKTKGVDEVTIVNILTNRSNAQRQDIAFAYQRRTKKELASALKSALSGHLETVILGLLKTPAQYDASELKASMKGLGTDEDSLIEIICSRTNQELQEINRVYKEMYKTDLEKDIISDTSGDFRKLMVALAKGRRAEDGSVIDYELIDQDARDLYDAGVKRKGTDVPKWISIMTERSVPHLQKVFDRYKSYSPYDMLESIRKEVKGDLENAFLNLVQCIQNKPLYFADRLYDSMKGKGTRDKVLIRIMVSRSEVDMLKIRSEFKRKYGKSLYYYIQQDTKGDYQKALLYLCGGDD
inactive: lapatinib 0.009 | pictilisib -0.005 | crizotinib 0.029 | [1] 0.017 | duvelisib -0.028 | gandotinib 0.008 | tozasertib -0.001 | doramapimod -0.024 | bafetinib 0.065 | [2] -0.041 | nilotinib 0.035 | [3] -0.016 | dasatinib 0.048 | [4] 0.003 | [5] -0.017 | quisinostat 0.064 | tipifarnib 0.016 | [6] -0.018 | [7] -0.015 | [8] 0.022

ACACB (UniProt O00763)
inactive: lapatinib -0.032 | pictilisib -0.029 | crizotinib -0.103 | [1] -0.113 | duvelisib 0.032 | gandotinib 0.021 | tozasertib 0.072 | doramapimod 0.054 | bafetinib -0.113 | [2] 0.165 | nilotinib -0.001 | [3] -0.042 | dasatinib -0.021 | [4] -0.052 | [5] 0.05 | quisinostat -0.061 | tipifarnib 0.048 | [6] 0.062 | [7] -0.001 | [8] -0.018

ALDH1L2 (UniProt Q3SY69)
UniProt Q3SY69, sequence (Q3SY69 whole entry, looked up): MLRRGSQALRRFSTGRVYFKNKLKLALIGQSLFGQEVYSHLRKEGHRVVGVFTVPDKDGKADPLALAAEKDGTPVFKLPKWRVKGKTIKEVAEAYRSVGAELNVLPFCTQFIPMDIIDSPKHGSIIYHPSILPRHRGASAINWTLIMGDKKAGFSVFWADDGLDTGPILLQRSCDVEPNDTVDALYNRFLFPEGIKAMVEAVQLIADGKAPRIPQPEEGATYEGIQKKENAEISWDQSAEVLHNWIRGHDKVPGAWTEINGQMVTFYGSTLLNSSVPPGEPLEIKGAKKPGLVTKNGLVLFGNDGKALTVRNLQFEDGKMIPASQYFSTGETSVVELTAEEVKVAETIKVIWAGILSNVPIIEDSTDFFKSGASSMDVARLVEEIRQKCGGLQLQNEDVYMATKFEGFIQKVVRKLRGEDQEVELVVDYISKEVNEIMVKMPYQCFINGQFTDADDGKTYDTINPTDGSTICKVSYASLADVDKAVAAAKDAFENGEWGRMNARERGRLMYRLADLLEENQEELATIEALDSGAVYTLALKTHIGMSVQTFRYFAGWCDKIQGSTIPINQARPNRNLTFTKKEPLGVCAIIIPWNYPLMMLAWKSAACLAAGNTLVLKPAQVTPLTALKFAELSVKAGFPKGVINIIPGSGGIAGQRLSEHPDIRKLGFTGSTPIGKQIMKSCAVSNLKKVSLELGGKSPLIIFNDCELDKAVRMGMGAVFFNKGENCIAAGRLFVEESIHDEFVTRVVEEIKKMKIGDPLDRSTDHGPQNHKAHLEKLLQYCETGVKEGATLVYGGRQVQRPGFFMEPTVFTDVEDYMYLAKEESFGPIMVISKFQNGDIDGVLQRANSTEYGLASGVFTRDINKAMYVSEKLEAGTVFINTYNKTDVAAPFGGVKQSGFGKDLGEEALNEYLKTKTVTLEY
inactive: lapatinib 0.029 | pictilisib -0.01 | crizotinib -0.032 | [1] -0.066 | duvelisib 0.003 | gandotinib 0.039 | tozasertib 0.032 | doramapimod 0.005 | bafetinib -0.029 | [2] 0.083 | nilotinib -0.013 | [3] 0.01 | dasatinib -0.021 | [4] 0.012 | [5] 0.046 | quisinostat -0.027 | tipifarnib 0.012 | [6] 0.026 | [7] 0.05 | [8] -0.042

ALDH6A1 (UniProt Q02252)
UniProt Q02252, sequence (Q02252 whole entry, looked up): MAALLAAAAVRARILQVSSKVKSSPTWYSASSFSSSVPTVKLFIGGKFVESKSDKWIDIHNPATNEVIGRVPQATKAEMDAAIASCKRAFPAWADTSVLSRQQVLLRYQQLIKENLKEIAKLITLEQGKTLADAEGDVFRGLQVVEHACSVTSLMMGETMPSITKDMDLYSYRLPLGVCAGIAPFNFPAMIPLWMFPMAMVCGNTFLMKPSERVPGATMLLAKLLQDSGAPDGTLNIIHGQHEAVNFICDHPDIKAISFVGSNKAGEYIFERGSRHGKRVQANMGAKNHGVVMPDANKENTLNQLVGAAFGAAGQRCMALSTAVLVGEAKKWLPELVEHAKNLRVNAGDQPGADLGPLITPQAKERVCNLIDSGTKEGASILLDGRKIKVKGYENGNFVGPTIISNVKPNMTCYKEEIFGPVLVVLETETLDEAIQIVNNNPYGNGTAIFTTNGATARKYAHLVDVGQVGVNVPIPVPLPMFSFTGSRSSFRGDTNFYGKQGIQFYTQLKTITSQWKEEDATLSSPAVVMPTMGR
inactive: lapatinib -0.04 | pictilisib -0.028 | crizotinib -0.023 | [1] -0.032 | duvelisib 0.073 | gandotinib -0.033 | tozasertib 0.021 | doramapimod -0.017 | bafetinib 0.122 | [2] -0.001 | nilotinib -0.053 | [3] 0.161 | dasatinib -0.144 | [4] -0.022 | [5] 0.06 | quisinostat -0.027 | tipifarnib -0.026 | [6] 0.018 | [7] -0.038 | [8] -0.013

ARHGEF1 (UniProt M0QZR4)
inactive: lapatinib 0.006 | pictilisib -0.011 | crizotinib -0.041 | [1] -0.038 | duvelisib -0.007 | gandotinib -0.012 | tozasertib 0.029 | doramapimod 0.02 | bafetinib -0.019 | [2] 0.106 | nilotinib 0.009 | [3] -0.031 | dasatinib -0.058 | [4] -0.016 | [5] 0.022 | quisinostat -0.02 | tipifarnib 0.01 | [6] 0.015 | [7] 0.017 | [8] -0.015

ANKRD27 (UniProt Q96NW4)
UniProt Q96NW4, sequence (Q96NW4 whole entry, looked up): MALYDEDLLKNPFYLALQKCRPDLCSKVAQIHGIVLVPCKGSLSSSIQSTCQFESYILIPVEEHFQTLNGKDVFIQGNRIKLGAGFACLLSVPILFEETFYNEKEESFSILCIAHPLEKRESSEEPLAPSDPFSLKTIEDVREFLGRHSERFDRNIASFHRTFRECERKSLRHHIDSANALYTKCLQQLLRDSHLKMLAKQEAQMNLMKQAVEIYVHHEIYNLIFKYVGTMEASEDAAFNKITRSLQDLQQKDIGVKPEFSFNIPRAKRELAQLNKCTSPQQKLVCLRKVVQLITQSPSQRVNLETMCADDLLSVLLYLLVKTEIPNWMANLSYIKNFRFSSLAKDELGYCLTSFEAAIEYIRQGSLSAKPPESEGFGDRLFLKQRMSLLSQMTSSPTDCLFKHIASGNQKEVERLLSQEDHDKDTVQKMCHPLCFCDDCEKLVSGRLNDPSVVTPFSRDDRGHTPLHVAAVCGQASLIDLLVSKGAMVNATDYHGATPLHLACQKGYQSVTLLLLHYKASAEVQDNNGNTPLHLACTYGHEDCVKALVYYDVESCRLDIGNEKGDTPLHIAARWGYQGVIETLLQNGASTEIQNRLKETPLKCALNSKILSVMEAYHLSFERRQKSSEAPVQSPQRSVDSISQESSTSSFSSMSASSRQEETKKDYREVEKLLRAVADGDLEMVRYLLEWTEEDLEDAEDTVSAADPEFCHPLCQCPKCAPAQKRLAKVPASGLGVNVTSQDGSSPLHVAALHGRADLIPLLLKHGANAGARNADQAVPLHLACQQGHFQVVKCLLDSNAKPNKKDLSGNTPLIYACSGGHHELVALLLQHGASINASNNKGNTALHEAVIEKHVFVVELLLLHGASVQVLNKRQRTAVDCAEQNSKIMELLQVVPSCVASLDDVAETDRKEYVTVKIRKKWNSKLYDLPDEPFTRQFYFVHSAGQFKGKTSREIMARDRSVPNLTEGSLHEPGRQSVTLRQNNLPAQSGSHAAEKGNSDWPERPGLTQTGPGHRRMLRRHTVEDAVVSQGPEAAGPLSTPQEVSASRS
inactive: lapatinib 0.025 | pictilisib -0.026 | crizotinib -0.095 | [1] -0.03 | duvelisib -0.025 | gandotinib 0.049 | tozasertib 0.002 | doramapimod -0.009 | bafetinib -0.059 | [2] 0.022 | nilotinib 0.016 | [3] 0.049 | dasatinib -0.01 | [4] 0.061 | [5] -0.023 | quisinostat -0.177 | tipifarnib -0.067 | [6] 0.05 | [7] 0.025 | [8] -0.033

AIF1L (UniProt Q9BQI0)
inactive: lapatinib 0.047 | pictilisib 0.046 | crizotinib 0.039 | [1] 0.069 | duvelisib -0.075 | gandotinib -0.171 | tozasertib -0.105 | doramapimod -0.037 | bafetinib -0.122 | [2] 0.101 | nilotinib -0.263 | [3] -0.176 | dasatinib 0.118 | [4] 0.142 | [5] -0.058 | quisinostat -0.075 | tipifarnib 0.123 | [6] -0.112 | [7] -0.012 | [8] 0.016

ABCF2 isoform 2 (UniProt Q9UG63)
inactive: lapatinib -0.038 | pictilisib -0.005 | crizotinib -0.011 | [1] -0.001 | duvelisib 0.021 | gandotinib -0.097 | tozasertib 0.057 | doramapimod -0.002 | bafetinib -0.025 | [2] -0.024 | nilotinib 0.001 | [3] -0.001 | dasatinib -0.036 | [4] -0.024 | [5] 0.005 | quisinostat -0.022 | tipifarnib 0.002 | [6] 0.042 | [7] -0.002 | [8] -0.023

AKT1 (UniProt P31749)
UniProt P31749, sequence (P31749 whole entry, looked up): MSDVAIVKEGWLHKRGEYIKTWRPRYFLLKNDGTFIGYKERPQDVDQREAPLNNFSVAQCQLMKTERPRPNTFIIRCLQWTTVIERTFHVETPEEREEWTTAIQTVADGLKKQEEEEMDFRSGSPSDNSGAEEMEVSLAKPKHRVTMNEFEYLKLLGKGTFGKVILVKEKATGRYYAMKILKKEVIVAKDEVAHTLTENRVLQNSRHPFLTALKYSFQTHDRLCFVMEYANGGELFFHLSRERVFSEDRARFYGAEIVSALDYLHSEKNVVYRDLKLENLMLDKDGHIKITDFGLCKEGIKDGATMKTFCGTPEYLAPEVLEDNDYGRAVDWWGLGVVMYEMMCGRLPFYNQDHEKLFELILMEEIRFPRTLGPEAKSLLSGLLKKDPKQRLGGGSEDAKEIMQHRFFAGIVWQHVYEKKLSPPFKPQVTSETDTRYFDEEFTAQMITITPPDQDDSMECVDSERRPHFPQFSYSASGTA
inactive: lapatinib 0.054 | pictilisib 0.002 | crizotinib -0.049 | [1] -0.034 | duvelisib -0.008 | gandotinib -0.048 | tozasertib 0 | doramapimod 0.031 | bafetinib -0.044 | [2] 0.033 | nilotinib -0.05 | [3] 0.012 | dasatinib -0.014 | [4] -0.01 | [5] 0.001 | quisinostat -0.1 | tipifarnib 0.025 | [6] 0 | [7] -0.007
active: [8] 0.669

ASB6 (UniProt Q9NWX5)
inactive: lapatinib -0.04 | pictilisib -0.029 | crizotinib 0.01 | [1] 0.093 | duvelisib 0.008 | gandotinib -0.065 | tozasertib -0.159 | doramapimod 0.004 | bafetinib -0.055 | [2] -0.028 | nilotinib -0.024 | [3] 0.01 | dasatinib 0.01 | [4] 0.029 | [5] -0.025 | quisinostat -0.002 | tipifarnib 0.041 | [6] -0.01 | [7] 0.016 | [8] 0.08

ALDH5A1 isoform 2 (UniProt P51649)
inactive: lapatinib -0.012 | pictilisib -0.049 | crizotinib -0.044 | [1] 0 | duvelisib -0.056 | gandotinib -0.059 | tozasertib 0.005 | doramapimod -0.011 | bafetinib 0.008 | [2] -0.035 | nilotinib 0.003 | [3] -0.019 | dasatinib -0.005 | [4] -0.015 | [5] -0.003 | quisinostat 0.028 | tipifarnib -0.063 | [6] 0.04 | [7] 0.004 | [8] -0.023

ADAMTS5 (UniProt Q9UNA0)
active: [1] -0.843
inactive: lapatinib -0.102 | pictilisib -0.015 | crizotinib -0.139 | duvelisib -0.004 | gandotinib 0.332 | tozasertib 0.011 | doramapimod 0.04 | bafetinib -0.211 | [2] 0.33 | nilotinib 0.003 | [3] -0.062 | dasatinib -0.01 | [4] -0.011 | [5] 0.014 | quisinostat -0.222 | tipifarnib -0.041 | [6] 0.016 | [7] 0.031 | [8] -0.083
